This note sets out measurements from ChEMBL document CHEMBL4888484, “Replenishing the malaria drug discovery pipeline: Screening and hit evaluation of the MMV Hit Generation Library 1 (HGL1) against asexual blood stage Plasmodium falciparum ,using a nano luciferase reporter read-out” (2022).

The assay deals with Plasmodium falciparum. Description: Confirmatory screen in NF54 nanoGlo assay, in single point, at 2uM, 72h. Format: functional, Erythrocyte. As to conditions: timepoint 72 hour.

Several values for one entry are separate records, joined by “and”; a condition that tells them apart may be missing. Equal entries are not always repeated. The campaign covered roughly 4,800 compounds. About 420 (8.8%) showed an effect of 50% or more. Only a selection was taken, and strong results are over-represented in it overall.

Turning to `NC1CC(NCCc2cccc3cccnc23)c2ccccc21` (centres undefined), the “% Inhibition” value was found to be 43%. With `COc1ccc([C@H](CNC(=O)c2ccccc2)N2CCC(c3ccccc3)=N2)cc1`, the “% Inhibition” value was -3%. The same measure, in the same setting: for `O=C(Nc1ccc(OC(F)F)cc1)c1cc(C2CC2)nc2c1c(C1CC1)nn2-c1ccccc1` the value was -7%. On the same count and under the same terms, then `COc1cc(C(=O)Nc2scnc2C)cc(OC)c1OC`, with -1%; and `COc1cc(OC)cc(C(=O)Nc2ccc3nc(N4CCC(C)CC4)cc(C)c3c2)c1`, with 47%; and `Cn1c(CCNC(=O)CCc2cccnc2)nc2cc(Cl)ccc21`, with -3%. The same measure, in the same setting: then `COc1ccc(CC[C@](C)(O)c2cc(C(N)=O)no2)cc1`, with -9%. For `Cn1ccc(NC(=O)C(=O)N2CC[C@H](c3ccco3)C2)n1`, the “% Inhibition” value is -1%. Same read-out and setting: then `CC(C)c1cnc(NCCCC[C@H]2CCCO2)nc1`, with -2%; and `CCOC(=O)c1ccc(N2CCN(Cc3ccccc3)CC2)c(NC(=O)COc2ccc(Cl)cc2C)c1`, with -4%; and `C[C@@H]1NC(=O)N(C2CCCN(Cc3cccc(C(F)(F)F)c3)C2=O)C1=O` (some centres undefined), with -11%.

For the molecule `O=C1NCCC[C@@H]1NS(=O)(=O)N1CCc2ccccc2C1`, the “% Inhibition” value is 0%.

Consider `CC(C)c1ncsc1C(=O)NC(C)(C)C(=O)NCC1CCCC1`, for which the “% Inhibition” value is listed as -13%. For `CCc1cc(=O)[nH]c(-n2nc(C3CC3)cc2NC(=O)C2CCCCC2)n1`, the “% Inhibition” value stood at 88%.

Regarding `COc1ccc(CNC(=O)[C@H](C)n2ccc3cc(S(=O)(=O)N4CCCC4)ccc32)cc1OC`, the “% Inhibition” value is reported as 0%. For the molecule `Cc1ccc(S(=O)(=O)Nc2c(S(=O)(=O)c3ccc(C)cc3)c3nc4ccccc4nc3n2C[C@H]2CCCO2)cc1`, the “% Inhibition” value is listed as 52%. The same measure, in the same setting: then `COc1cccc(NC(=O)Cn2c(C)ccc(NS(=O)(=O)c3ccc(C)cc3)c2=O)c1`, with 63%; and `COc1ccc(-n2nnnc2[C@@H](NCCc2c[nH]c3ccccc23)C(C)C)cc1`, with -1%.

Consider `CC(C)n1cc(CN[C@@]2(CO)CCCc3ccccc32)cn1`, for which the “% Inhibition” value was found to be -5%. On the same count and under the same terms, for `Cn1c(=O)c2ccnn2c2ccc(C(=O)NC3CCN(Cc4ccccc4)CC3)cc21` the value was 23%; for `Cc1ccc(S(=O)(=O)Cc2nc(-c3ccc(C(=O)NCc4ccc(C)o4)cc3)oc2C)cc1`, -18%. The same measure, in the same setting: then `CCC(C)(CC)[C@@](O)(C#CC[N+]1(Cc2ccccc2)CCCCC1)c1ccccc1`, with 7%; and `Cc1ccsc1-c1noc([C@@H]2COCCN2C)n1`, with -7%; and `C1=CCC(c2nc(-c3cnccn3)no2)C1`, with -6%. Regarding `FC(F)(F)C1CN(c2nc(-c3ccccn3)nc3c2CCC3)C1`, the “% Inhibition” value is 67%. For `Cc1cc(N2C(=O)CCS2(=O)=O)cc(C)c1S(=O)(=O)NCc1ccccn1`, the “% Inhibition” value is listed as 2%.

Consider `COc1ccccc1[C@H]1CC(O)=Nc2c1ncn2-c1cc(F)cc(F)c1`, for which the “% Inhibition” value is listed as -4%.

Consider `CN1CCC(NCC[C@@H](Cc2ccccc2Cl)c2ccc(Cl)cc2)CC1`, for which the “% Inhibition” value is reported as 82%. Same read-out and setting: for `Nc1ccc2c(c1)Oc1cc(N)ccc1OCCOCCOCCO2` the value was -10%; for `O=C(c1cnc2ccc(F)cc2c1N1CCC(Cc2ccccc2)CC1)N1CCCC1`, 2%; for `Cc1noc2nc(C3CC3)cc(C(=O)N3CCC[C@H](C)CC3)c12`, -11%. With `CCOC(=O)c1nc(-c2cccnc2)cs1`, the “% Inhibition” value is -12%. For the molecule `COc1ccc(-[n+]2c(-c3ccc(-c4ccccc4)cc3)cn3c2COCC3)cc1`, the “% Inhibition” value is given as 66%. For the molecule `Cc1ccc(OCc2cccc(-c3nc4c5cn[nH]c5ncn4n3)c2)c(C)c1`, the “% Inhibition” value was -7%.

Regarding `CN1CCN(CCc2nc(-c3ccc4cc[nH]c4c3)no2)CC1`, the “% Inhibition” value was -4%. Same read-out and setting: then `COC(CNC(=O)OC(C)(C)C)CC(=O)NC1CC(C)CCC1C(C)C` (centres undefined), with -7%. On the same count and under the same terms, then `CC1(C)OCc2cc(CNc3ccc4oc(=O)[nH]c4c3)ccc2O1`, with 93%.

For the molecule `Cc1nc(Nc2ccc(F)cc2)nc2c1ncn2-c1ccc(F)cc1`, the “% Inhibition” value is reported as -18%. Take `COc1cc(C(=O)NC2CCCCC2)cc2occc12`: the “% Inhibition” value is on record as -8%. The same measure, in the same setting: then `CCOC(=O)CCn1cc(F)c(=O)[nH]c1=O`, with 77%; and `CN1C2(c3ccccc3)C3C(=O)N(c4ccccc4)C(=O)C3C1(c1ccccc1)C1C(=O)N(c3ccccc3)C(=O)C12` (centres undefined), with 2%; and `Cc1csc(C(C)(C)NC(=O)NCCC2=CCCC2)n1`, with -3%. As to `Cc1nccn1-c1ncc(NC(=O)Nc2ccc3c(c2)OCO3)cn1`, the “% Inhibition” value was 21%. For `Oc1ccc2cc(CN3CCC[C@H](CN4CCCC4)C3)ccc2c1`, the “% Inhibition” value was 17%. Still for that read-out and setting: for `COc1ccc(-n2ncc3c(NCCNC(=O)c4ccccc4Cl)nc(C)nc32)cc1` the value was -12%; for `CCC[N+]1(CC#C[C@@](O)(c2ccccc2)C2(C)CCCC2)CCCCC1`, 46%; for `CC(NC(=O)N[C@@H]1C=C[C@H](CO)C1)c1ccncc1F` (some centres undefined), 2%.

For `O=C(NC1CC1)c1cn(CC2(O)CCN(Cc3ccccc3)CC2)nn1`, the “% Inhibition” value is given as 0%.

As for `COc1ccc(NC(=O)[C@@H]2COCC(=O)N2Cc2ccc(C)cc2)cc1`, the “% Inhibition” value was 1%. Still for that read-out and setting: then `Cc1cc(-c2cc(O)cc(CC[C@H]3CCCCN3)c2)ccn1`, with 79%; and `Cc1cnc(CNC(=O)Nc2nnc3ccccn23)s1`, with -13%.

Take `Cc1cc(N2C(=O)CCS2(=O)=O)ccc1S(=O)(=O)NC1CCCC1`: the “% Inhibition” value is on record as 7%. On the same count and under the same terms, for `COc1ccc(C(=O)N[C@@H](C(=O)Nc2ccccc2C)c2ccc(Cl)cc2)cc1` the value was 7%. The same measure, in the same setting: then `COc1ccc(-n2ncc(Oc3cccc(C)c3)c(Nc3cccc(C(=O)NCc4ccc(F)cc4)c3)c2=O)cc1`, with 50%. Take `O=C1CC(C(=O)N2CCCCC2c2nc(-c3ccccc3)c[nH]2)CN1` (centres undefined): the “% Inhibition” value was 3%.

As for `O=C(Nc1ncc(CCO)s1)[C@@H]1CCCN1C(=O)Cc1cccs1`, the “% Inhibition” value was 0%. Same read-out and setting: then `COc1ccc(S(=O)(=O)N2CCC(c3cc(N)on3)CC2)cc1Cl`, with 46%.

Take `CCCn1c(C)ccc(-c2noc(CCCC(=O)N3CCOCC3)n2)c1=O`: the “% Inhibition” value was -3%. As to `CNc1nc(NCCc2ccccc2)nc2ccccc12`, the “% Inhibition” value is reported as 80%.

Take `Cc1ccc(-c2cn3c4ccccc4nc3n2CCN2CCN(C)CC2)cc1`: the “% Inhibition” value is given as 2%. On to `CCCc1cc(-c2nc(-c3ccc(-n4nc(C)cc4N)cc3)no2)n(C)n1`, for which the “% Inhibition” value is listed as 48%. The same measure, in the same setting: then `CC[C@H]1CN2C=NC(N3CCN(C(=O)Nc4cc(F)cc(F)c4)CC3)=CC2=N1`, with 35%; and `Cc1nc(N2CCC(C)CC2)ncc1-c1cc(=O)[nH]c(Nc2ccccc2)n1`, with -16%; and `CN(c1ccc(Cl)cn1)S(=O)(=O)c1ccc2ncccc2c1`, with -22%. On the same count and under the same terms, for `CC1(C)C2OCCCC2C1(N)C(=O)Nc1cn[nH]c1` (centres undefined) the value was 4%; for `Cn1cc(-c2ccc(Cl)cc2)c2ncn(CC(=O)Nc3cccc(Cl)c3)c(=O)c21`, -5%; for `COc1ccccc1N1CCN(C(=O)c2nnn(-c3ccccc3Cl)c2-c2cccnc2)CC1`, -2%. The same measure, in the same setting: then `CCN(CCN(C)C)C(=O)c1cccc(-c2ccc3nccc(N)c3c2)c1`, with 70%. As for `COc1cccc(-c2nc(C)c(C(=O)Nc3n[nH]c(CC(C)C)n3)s2)c1`, the “% Inhibition” value (2 µM) was 78% and 70%. Consider `COc1ccc(OC)c(S(=O)(=O)N2C[C@H]3CCCC(=O)N[C@H]3C2)c1`, for which the “% Inhibition” value is recorded as -4%. The same measure, in the same setting: then `CN1CCC(N2CCC(CN(Cc3ccncc3)Cc3c(F)cccc3Cl)CC2)CC1`, with 23%; and `COc1ccc(CNC(=O)Cn2c(=O)n(Cc3cccc(OC)c3)c(=O)c3sccc32)cc1`, with 1%. In the case of `O=C(c1ccc2c(c1)OCO2)N1CCn2c1nc1ccccc12`, the “% Inhibition” value stood at 65%. `O=C(C[C@@H]1C(=O)Nc2nc(N3CCOCC3)[nH]c(=O)c21)Nc1ccc(Cl)cc1`: the “% Inhibition” value is given as 9%.

Consider `CCN1CCC(CCNC(=O)c2cc3c(s2)N(CC)CCCC3)CC1`, for which the “% Inhibition” value is reported as -7%. For the molecule `CC1=CC(=[N+](CCO)CCO)C=C/C1=C(\c1ccc(N(CCO)CCO)cc1C)c1ccccc1Cl`, the “% Inhibition” value was 91%. Turning to `Cc1ccc(-c2nc(CNC(=O)C[C@H]3CNCCO3)[nH]c2-c2ccccn2)cc1`, the “% Inhibition” value is 22%. Same read-out and setting: for `O=C(Nc1ccc(N2CCC(N3CCCCC3)CC2)cc1C(=O)O)c1ccccc1Cl` the value was 4%; for `CS(=O)(=O)N1CCC[C@H](Cn2nnnc2C=Cc2ccccc2)C1`, 8%; for `COc1ccc(CNC(=O)c2ccc(Cl)c(-n3c(C)nc4cccnc43)c2)c(OC)c1`, 2%. The same measure, in the same setting: for `C[C@]1(C(=O)O)Nc2ccccc2-c2nc(=O)c(-c3ccccc3)nn21` the value was -2%; for `COc1ccc(CC(=O)Nc2cc(C)n(-c3cccc(Cl)c3)n2)cc1`, 81%; for `CCC1(CC)CN(C(=O)c2ccn(C)c(=O)c2)c2ccccc21`, 2%. Regarding `Cn1ccnc1CN1CCC[C@@](O)(CNS(=O)(=O)c2cccs2)CC1`, the “% Inhibition” value was -10%.

With `Cn1cc(N)c(Oc2ccc3c(c2)OCO3)n1`, the “% Inhibition” value was 0%. As for `CCCCNC(=O)Nc1cccc(C#CCN)n1`, the “% Inhibition” value was -2%. Still for that read-out and setting: then `Cc1ccc(C(=O)C[n+]2cc(-c3ccc(-c4ccccc4)cc3)n(C)c2N)cc1`, with 4%; and `Fc1cccc(Br)c1C1CC(c2cccnc2)Nc2ncnn21` (centres undefined), with -9%. For `O=C(Nc1nncs1)c1cccc(C(=O)Nc2nncs2)n1`, the “% Inhibition” value was 68%. As to `COc1ccc(N2CCN(Cc3cc(-c4ccc(Cl)cc4)no3)CC2)cc1`, the “% Inhibition” value worked out at -22%. Regarding `Cc1ccc(C)c(NC(=O)CN2CCC3(CC2)NC(c2ccc(OC(F)(F)F)cc2)=NO3)c1`, the “% Inhibition” value is on record as -3%. As to `O=C(CCn1nc(-c2ccc3c(c2)OCO3)ccc1=O)NC1CCCCC1`, the “% Inhibition” value is on record as -10%. `CS(=O)(=O)N1CC[C@H](N(C(=O)NCCc2ccccc2)C2CCOCC2)C1`: the “% Inhibition” value is -14%.

In the case of `CC(C)[C@@H]1CN(C(=O)c2ccncc2)c2ccccc2N1`, the “% Inhibition” value was -7%. The same measure, in the same setting: then `O=C(NCc1ccco1)c1cc2c(Cl)ccc3c2n1CCO3`, with -1%. `COC(=O)c1cccc(C#Cc2cccc(NC(=O)c3cnc(C)cn3)c2)c1`: the “% Inhibition” value is recorded as -19%. Take `COc1nc(N)nc(C(Cl)(Cl)Cl)n1`: the “% Inhibition” value is recorded as 0%. Same read-out and setting: for `CNc1nc(NCc2ccccc2)nc2ccccc12` the value was 78%. Still for that read-out and setting: for `Cc1ncccc1C(=O)Nc1cccc(Oc2cccnn2)c1` the value was 1%.
